Measured values from PubChem BioAssay AID743445 (Broad Institute, 2014).
About 1,700 (0.55%) of roughly 310,000 compounds were called active. Only a selection was taken, and actives are over-represented in it overall. Unmarked numbers belong to inactive results. Cut-off read from the data, not from the text of the source: active = inhibition above about 50%; inactive = the rest.

biological target: Histone-lysine N-methyltransferase NSD2 (Homo sapiens) (UniProt O96028); experiment: blockers of NSD2 lysine methylation activity – biochemical, AlphaScreen, single concentration, set 2, primary screen (AID 743445); conditions: NSD2 peptide methylation, 120 min, at 12.5 µM, hits give high values
Sequence (O96028 whole entry, looked up): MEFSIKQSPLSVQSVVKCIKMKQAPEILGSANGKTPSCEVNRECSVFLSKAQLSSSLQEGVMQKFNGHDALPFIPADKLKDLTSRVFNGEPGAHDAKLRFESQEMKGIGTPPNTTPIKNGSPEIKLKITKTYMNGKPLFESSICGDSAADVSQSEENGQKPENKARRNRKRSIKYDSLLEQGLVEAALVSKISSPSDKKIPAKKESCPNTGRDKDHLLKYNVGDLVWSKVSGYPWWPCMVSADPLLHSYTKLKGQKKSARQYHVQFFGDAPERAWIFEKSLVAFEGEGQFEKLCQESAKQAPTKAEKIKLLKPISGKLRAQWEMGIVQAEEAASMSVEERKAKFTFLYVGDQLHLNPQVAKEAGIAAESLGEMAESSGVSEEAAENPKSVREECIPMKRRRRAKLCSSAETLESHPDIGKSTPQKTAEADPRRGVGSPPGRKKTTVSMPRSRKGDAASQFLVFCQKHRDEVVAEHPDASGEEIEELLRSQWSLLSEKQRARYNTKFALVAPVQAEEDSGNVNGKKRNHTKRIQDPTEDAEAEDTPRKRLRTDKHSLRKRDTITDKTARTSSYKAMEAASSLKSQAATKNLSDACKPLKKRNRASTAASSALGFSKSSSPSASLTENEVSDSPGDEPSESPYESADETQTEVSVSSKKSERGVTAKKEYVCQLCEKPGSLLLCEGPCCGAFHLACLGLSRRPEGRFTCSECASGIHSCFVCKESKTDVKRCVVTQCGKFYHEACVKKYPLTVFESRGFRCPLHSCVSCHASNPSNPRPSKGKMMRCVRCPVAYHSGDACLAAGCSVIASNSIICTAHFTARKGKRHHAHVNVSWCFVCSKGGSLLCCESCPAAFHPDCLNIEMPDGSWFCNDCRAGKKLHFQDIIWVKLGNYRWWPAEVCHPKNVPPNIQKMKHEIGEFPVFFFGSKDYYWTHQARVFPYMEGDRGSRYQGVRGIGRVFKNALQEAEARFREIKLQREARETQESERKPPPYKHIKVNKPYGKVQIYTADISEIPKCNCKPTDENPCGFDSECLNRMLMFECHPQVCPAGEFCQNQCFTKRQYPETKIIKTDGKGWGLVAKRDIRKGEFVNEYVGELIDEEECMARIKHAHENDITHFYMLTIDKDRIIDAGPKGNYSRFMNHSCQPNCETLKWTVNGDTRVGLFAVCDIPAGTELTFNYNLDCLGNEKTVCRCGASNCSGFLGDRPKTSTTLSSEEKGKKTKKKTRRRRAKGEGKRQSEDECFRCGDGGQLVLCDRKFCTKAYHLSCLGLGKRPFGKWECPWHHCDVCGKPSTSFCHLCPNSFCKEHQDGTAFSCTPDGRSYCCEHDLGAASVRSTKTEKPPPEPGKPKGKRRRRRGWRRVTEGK

First: CN1CCN(c2ccc(S(=O)(=O)N3CCCCC3)cc2NC(=O)Cc2ccccc2F)CC1
Second: CCN(CC)S(=O)(=O)c1ccc(N2CCOCC2)c(NC(=O)C(C)Oc2ccc(F)cc2)c1 (stereo not drawn)
The inhibition of the first is higher: 1.27% for the first, -1.83% for the second.

Compared with `Cc1nc([N+](=O)[O-])cn1CC(=O)Nc1ccc2c(c1)OCO2`, `Cc1nc([N+](=O)[O-])cn1CC(=O)Nc1ccc(Cl)cc1` is higher in inhibition: -1.66% for the first, -0.868% for the second.

Compared with `COc1ccc(OC)c(-c2csc(NC(=O)COC(=O)C3CC3)n2)c1`, `CCOC(=O)C(=O)N(Cc1ccccc1)c1ccccc1C(=O)Nc1cc(OC)ccc1OC` is higher in inhibition: -2.87% for the first, 3.11% for the second.

Going from `COc1ccc(CCc2nc(-c3cccs3)no2)cc1` to `c1csc(-c2nnc(SCc3nc4ccccc4[nH]3)o2)c1`, the inhibition falls from -6.21% to -7.8%.

Compared with `COc1ccc(-c2cc(NC=O)c3ncc(-c4cc(OC)c(OC)c(OC)c4)n3c2)c(OC)c1`, `CC(=O)c1cccc(-c2cnc3c(NC=O)cc(-c4ccc(N5CCN(C)CC5)cc4)cn23)c1` is higher in inhibition: 2.63% for the first, 2.68% for the second.

Compared with `COc1ccc(C(=O)N2CCCCC2c2cc(C(=O)Nc3ccc(F)c(Cl)c3)no2)cc1` (stereo not drawn), `O=C(Nc1cccnc1Cl)c1cc(-c2cccc(Cl)c2)on1` is lower in inhibition: -0.843% for the first, -7.36% for the second.

Compared with `COc1ccc(C(C)NC(=O)C23CC4CC(CC(C4)C2)C3)cc1` (stereo not drawn), `CCOc1ccc(C(CC(=O)O)NC(=O)Cc2ccccc2)cc1OC` (stereo not drawn) is higher in inhibition: 0.365% for the first, 0.638% for the second.

First: CCC(NC(=O)C1C2C=CC3(CN(Cc4ccccc4)C(=O)C13)O2)c1ccccc1 (stereo not drawn)
Second: COc1cccc(CSc2nnc(-c3cccnc3)n2Cc2ccccc2)c1
The inhibition of the first is lower: -0.276% for the first, 2.07% for the second.

Compared with `CC(=O)N1CCc2cc(S(=O)(=O)NCCC(=O)N3CCCC3)ccc21`, `O=C(NCCCN1CCOCC1)c1cc(-c2cccc(O)c2)on1` is higher in inhibition: -3.38% for the first, -0.66% for the second.

Going from `Cc1ccc(-n2c(SCC(=O)Nc3ccc(S(=O)(=O)Nc4nccs4)cc3)nnc2-c2ccccn2)cc1` to `Cc1cc(NS(=O)(=O)c2ccc(NC(=O)CSc3nnc(SCc4ccc(F)cc4)s3)cc2)nc(C)n1`, the inhibition falls from 10.5% to 1.71%.

First: COc1ccccc1CCNC(=O)C1CCN(c2nc(C)cc(C)n2)CC1
Second: COCC(C)n1c(SCc2ccc(C(=O)OC)o2)nc2ccccc2c1=O (stereo not drawn)
The inhibition of the first is lower: -3.97% for the first, -0.047% for the second.

First: Cc1ccc(C(=O)N(Cc2ccccn2)CC2CCCO2)cc1 (stereo not drawn)
Second: Cc1cccc(OCC(=O)NCCCNC(=O)c2ccccn2)c1
The inhibition of the first is lower: -6.08% for the first, 1.46% for the second.

First: OC(c1ccccc1)c1nc(/C=C/c2ccc(C(F)(F)F)cc2)cs1 (stereo not drawn)
Second: OC(c1ccccc1)c1nc(-c2cnc3ccccc3c2)cs1 (stereo not drawn)
The inhibition of the first is lower: -1.07% for the first, 2.58% for the second.

Compared with `CSc1ccc(CN2CCC2(C)C(=O)Nc2ccc(C)c(O)c2)cc1` (stereo not drawn), `CC1(Oc2ccc(Cl)cc2)CCN(Cc2csc3ccccc23)C1` (stereo not drawn) is lower in inhibition: -2.34% for the first, -2.85% for the second.

Going from `COCCn1c(C)cc(C(=O)CSc2nc3ccccc3c(=O)n2C(C)COC)c1C` (stereo not drawn) to `CCOc1ccc(-n2c(SCC(=O)Nc3cc(C)c(NC(=O)c4ccccc4)cc3OC)nnc2-c2cccc(Cl)c2)cc1`, the inhibition rises from 1.34% to 1.66%.

Going from `COC(CNC(=O)[C@H](Cc1ccccc1)NC1(C(=O)NC2CCCCC2)CCCCC1)OC` to `COC(=O)CC1CCc2cc(C)cc(C(CC(C)C)NC(=O)[C@H](CC(C)C)NC(=O)OCc3ccccc3)c2O1` (stereo partly drawn), the inhibition falls from -1.53% to -2.73%.

Going from `COC(=O)c1nc(NC(=O)c2ccc(F)cc2)n[nH]1` to `COC(=O)c1nc(NC(=O)c2ccc(C(C)(C)C)cc2)n[nH]1`, the inhibition rises from -3.85% to -1.33%.

Compared with `CCc1nc2c(OCCOc3ccccc3)cccn2c1N(C)C(=O)c1cccs1`, `CCOc1cc2ccccc2cc1C(=O)Nc1ccccn1` is higher in inhibition: -0.996% for the first, -0.208% for the second.

Compared with `CC(C)(C)CC(=O)Nc1nc(C(N)Cc2ccc(C(F)(F)F)cc2)cs1` (stereo not drawn), `Cn1ncc2c(NNC(=O)Cc3cccc4ccccc34)ncnc21` is lower in inhibition: 14% for the first, -5.08% for the second.

First: Cc1ccc(-c2nc(C3CCCN(S(=O)(=O)c4ccc(Br)s4)C3)no2)cc1 (stereo not drawn)
Second: Cc1cccc(N=Nc2c(C)[nH]n(-c3ccccc3)c2=O)c1
The inhibition of the first is lower: -7.73% for the first, 9.54% for the second.

Compared with `C=CCn1c2c(c3ccccc31)CCC2`, `COC(=O)c1ccccc1N=Nc1c(C)[nH][nH]c1=O` is lower in inhibition: 1.47% for the first, 0.329% for the second.

Going from `Cc1ccc(Nc2ncnc3c2cnn3C)c(C)c1` to `Cc1cc(C)cc(NC(=O)N2CCC(N(C)CCC(C)C)CC2)c1`, the inhibition rises from -0.415% to 6.38%.

Going from `COC(=O)/C=C/C(=O)NCc1ccco1` to `O=C(NCc1ccco1)C1(c2ccc(Cl)cc2)CCCC1`, the inhibition rises from 0.685% to 3.15%.

For `CCN(CC)S(=O)(=O)c1ccc(N2CCN(C)CC2)c(NC(=O)Nc2ccccc2F)c1`, the inhibition was 78.4% (active).
For `Cc1ccc(C(=O)Cn2cc([N+](=O)[O-])nc2C)cc1`, the inhibition was 55.2% (active).
For `COc1ccc(OC)c(-c2csc(-c3cccs3)n2)c1`, the inhibition was 126% (active).
In the case of `CCOc1ccc(C(CC(=O)O)NC(=O)C23CC4CC(CC(C4)C2)C3)cc1OC` (stereo not drawn), the inhibition is reported as 73.2% (active).
In the case of `Cc1coc2c(O)cc3c(c12)OC1(N2CCCCC2)C(=O)NCCCC31` (stereo not drawn), the inhibition is reported as 75.1% (active).
With `COCC(C)n1c(SCC(=O)NC2CCCCC2C)nc2ccccc2c1=O` (stereo not drawn) the inhibition was 52.7% (active).
In the case of `COC(=O)c1nc(NC(=O)c2ccccc2)n[nH]1`, the inhibition is reported as 64.1% (active).
`CCN(CC)CCCNC(=O)c1cc(-c2cccc(Cl)c2)on1` was tested, and the inhibition was 63.4% (active).
In the case of `CCN(CC)CCOc1ccc2c(c1)C(=NNC(=O)c1ccccn1)c1cc(OCCN(CC)CC)ccc1-2`, the inhibition is reported as 64.6% (active).
With `Cn1ncc2c(Nc3cccc4ccccc34)ncnc21` the inhibition was 58.9% (active).
`Cc1[nH]n(-c2ccccc2)c(=O)c1N=Nc1ccccc1C(=O)N1CCCCC1` was tested, and the inhibition was 56.8% (active).
For `O=C(/C=C/c1ccc(Cl)cc1Cl)NCc1ccco1`, the inhibition was 57.4% (active).
